Most compounds without a hit are left out; they make up all but 19% or so of the library.
DT40 TDP1 no CPT = qHTS for Inhibitors of human tyrosyl-DNA phosphodiesterase 1 (TDP1): qHTS in cells in absence of CPT; DT40 Tdp1-/- hTDP1 cells, no CPT, ATP luminescence, 48 h; Potency, µM (titrated, usually from 46.2 µM), inactives show top-dose activity change, negative = growth inhibition, most hits filed as inhibitors; actives 15% (n = 420,000); also: potency is read from the fitted curve at half-maximal effect; nearly all actives have a fitted effect of over 55% in size
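Growth kinetics read by CellTiter-Glo luminescence after ≥48 hr at 37 °C. Cells: DT40 Tdp1-/- stably carrying human TDP1, 400 per well, compound exposure in the absence of CPT (DMSO vehicle).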
ELG1 DNA repair = qHTS screen for small molecules that inhibit ELG1-dependent DNA repair in human embryonic kidney (HEK293T) cells expressing luciferase-tagged ELG1. HEK293T ELG1-luciferase reporter, luminescence, 16 h; DNA damage induced by 5-fluorouridine. Potency, µM (highest dose often 46.1 µM), without a hit: at the top dose activity change, negative = inhibition, actives largely listed as inhibitors. actives 2.3% (n = 330,000); also: potency is read from the fitted curve at half-maximal effect; nearly all actives have a fitted effect of over 55% in size
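Quantitative HTS, concentration-response format. 2,000 cells/well co-treated with 5-fluorouridine and compound, 16 hr in 5% CO2 at 37 °C; ONE-Glo luminescence read after 30 min.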
TDP1 cell CPT = qHTS for Inhibitors of human tyrosyl-DNA phosphodiesterase 1 (TDP1): qHTS in cells in presence of CPT | chicken DT40 Tdp1-/-;hTDP1 cells + 20 nM CPT, ATP luminescence, 48 h | Potency, µM (titrated, usually from 46.2 µM), without a hit: at the top dose activity change, negative = growth inhibition, usual class: inhibitors | actives 12% (n = 420,000); also: potency is read from the fitted curve at half-maximal effect; nearly all actives have a fitted effect of over 55% in size
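Chicken DT40 Tdp1-/- cells stably complemented with human TDP1 were seeded at 400 cells/well in medium containing 20 nM camptothecin, exposed to pin-transferred compounds, and grown at 37 °C for at least 48 hr. Viability was read as ATP luminescence.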
Giardia kill = Small Molecules that selectively kill Giardia lamblia: qHTS. Giardia lamblia trophozoite viability. activity change, % at 7.66 µM, hits read low. actives 0.15% (n = 340,000); in the data active = activity change below about -80%; inconclusive = between about -30% and that limit;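 also: parasites exposed to compound for two days anaerobically before the ATP read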
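Luminescent ATP signal served as the viability read-out, measured 15-30 min after adding ATP detection reagent to trophozoites that had been incubated with compounds for 48 hrs at 37 deg C anaerobically at 100 cells/well.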
IL1B secr inh = qHTS for Inhibitors of Inflammasome Signaling: IL-1-beta AlphaLISA Primary Screen | THP-1 LPS/ATP IL-1B secretion, AlphaLISA, 16 h; active compounds read low | activity change, % at 57.5 µM | actives 4.7% (n = 360,000); in the data active = activity change below about -50%; inconclusive = mostly about -30% to -49%
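Secreted IL-1B measured by AlphaLISA bead assay after 16 h compound exposure of THP-1 cells; compounds (final up to 57.5 uM) added 1 h before LPS (250 ng/mL) and ATP (1.25 mM) stimulation; lower signal means less secretion.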
TDP1 block = qHTS Assay for Inhibitors of Tyrosyl-DNA Phosphodiesterase (TDP1); Tyrosyl-DNA phosphodiesterase 1 (Homo sapiens), Q9NUW8; recombinant TDP1, AlphaScreen DNA substrate cleavage; Potency, µM (series often up to 130 µM), without a hit: at the top dose activity change, negative = inhibition, hits mostly inhibitors; actives 0.28% (n = 350,000); AID 485290, 2010; also: potency is read from the fitted curve at half-maximal effect; nearly all actives have a fitted effect of over 40% in size
Target sequence (Q9NUW8 whole entry, looked up): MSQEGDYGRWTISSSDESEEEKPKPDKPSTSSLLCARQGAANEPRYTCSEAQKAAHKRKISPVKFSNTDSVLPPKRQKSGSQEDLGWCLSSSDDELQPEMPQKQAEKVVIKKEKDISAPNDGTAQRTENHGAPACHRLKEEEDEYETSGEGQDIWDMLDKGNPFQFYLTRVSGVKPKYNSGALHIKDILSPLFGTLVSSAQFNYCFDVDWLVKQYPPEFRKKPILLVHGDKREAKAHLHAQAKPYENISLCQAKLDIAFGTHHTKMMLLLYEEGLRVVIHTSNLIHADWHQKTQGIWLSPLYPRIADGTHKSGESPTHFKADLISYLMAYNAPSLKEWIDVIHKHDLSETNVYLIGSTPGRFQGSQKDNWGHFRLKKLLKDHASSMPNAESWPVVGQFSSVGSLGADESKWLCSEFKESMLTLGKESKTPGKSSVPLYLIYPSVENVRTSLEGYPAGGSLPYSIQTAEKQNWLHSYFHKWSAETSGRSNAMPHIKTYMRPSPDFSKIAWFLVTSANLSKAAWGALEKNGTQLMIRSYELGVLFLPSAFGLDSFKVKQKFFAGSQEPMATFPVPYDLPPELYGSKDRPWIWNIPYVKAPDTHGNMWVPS
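Signal: AlphaScreen proximity between streptavidin donor and anti-FITC acceptor beads on intact substrate. Reaction: Tdp1 1 nM, substrate 15 nM final, 5 min RT after 15 min compound preincubation.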
Active calls of the source: *; i = inactive; ? = inconclusive; · = no result shown; [ ] = another dose, or the depositor's remark. Unless noted, calls follow the shape of the dose curve; as a rule, active = well fitted curve in the direction sought with a large enough effect; inconclusive = small, poorly fitted or top-dose-only effect, or another doubt; inactive = no such curve, though single readings can be large; an effect the other way counts as inactive or inconclusive. % is scaled to controls: 0 for no effect and ±100 for the full control effect.

SMILES | DT40 TDP1 no CPT | ELG1 DNA repair | TDP1 cell CPT | Giardia kill | IL1B secr inh | TDP1 block
O=C(NN1C(=O)c2ccccc2NC1c1ccoc1)c1ccccc1 (centres undefined) | 3.2% | ? | -3.5% | 10.5 | -3.6 | 0.0%
Cc1cccc(OCC(=O)NNC(=O)C2CCCCC2C(=O)O)c1 (centres undefined) | -22.5% | 11.9% | -23.0% | 5.0 | 11.0 | -5.1%
COc1ccc(OC)c(C(=O)NC(CC(N)=O)c2ccc(NCCN3CCCCC3)c([N+](=O)[O-])c2)c1 (centres undefined) | ? | -12.9% | ? | 7.2 | 16.3 | ·
COc1cccc(N2CCN(C(=O)c3cc4c(=O)n(Cc5ccco5)ccc4nc3C)CC2)c1 | 16.4µM* | · | 16.4µM* | · | · | 11.0%
O=C1c2ccccc2CC1(Cc1ccccc1)Cc1ccccc1 | ? | -17.1% | ? | 1.8 | 0.3 | -7.5%
CCC/C(C#Cc1ccsc1)=C1/c2ccccc2C(=O)N1c1ccccc1 | ? | ? | ? | 61.7 | -89.3* | -1.6%
NC(=O)COc1ccc(NC(=O)CC23CC4CC(CC(C4)C2)C3)cc1 | 1.4% | -9.3% | -3.1% | 14.4 | 4.9 | ·
CN(C)c1ccc(C(C(=O)NC2CCCC2)N(C(=O)c2ccco2)C2CC2)cc1 (centres undefined) | ? | 0.2% | -15.5% | 6.9 | -21.8 | 10.4%
COC(=O)c1ccc(/C=C/C(=O)c2ccc(OC)c(OC)c2)cc1 | ? | ? | ? | 0.5 | -58.9* | 6.2%
O=C(C=Cc1cccc(Cl)c1)c1ccccc1 | 23.1µM* | · | 14.6µM* | -6.3 | ? | ·
Cc1ccc(S(=O)(=O)N2CCCC2CNC(=O)C(=O)Nc2ccc(F)cc2F)cc1 (centres undefined) | 14.6µM* | -21.3% | 23.1µM* | 6.8 | -9.5 | 0.6%
CCCNC(=O)OC[C@@H]1O[C@H](CCO/N=C\C[C@H]2C=C[C@H](OC(C)=O)[C@@H](COC(C)=O)O2)C=C[C@@H]1Oc1ccc(OC)cc1 | · | · | · | · | · | 9.0%[21 µM]
Cc1cc(-c2nn(-c3ccccc3F)cc2CN2CCN(c3ccncc3)CC2)c(C)s1 | ? | -8.5% | ? | 6.3 | -84.6* | 0.0%
Cc1ccc(Oc2nnc(-c3cccs3)c3ccccc23)cc1 | 18.4µM* | 13.7% | ? | -26.4 | 17.8 | 2.4%
COc1ccc(NC(=O)c2cc(N3C(=O)C4C5CCC(C5)C4C3=O)ccc2Cl)c(OC)c1 (centres undefined) | -57.4% | ? | ? | -5.2 | -8.5 | 2.8%
Cc1cc(N2CCN(Cc3cn(C)nc3-c3cccc(Cl)c3)CC2)cc(C)n1 | 5.8µM* | ? | 5.17µM* | -9.4 | -82.0* | 2.6%
CN(Cc1nc2ccccc2c(=O)[nH]1)C(=O)COc1ccccc1Cc1ccccc1 | ? | -17.0% | ? | -0.3 | 17.0 | -1.4%[56.1 µM]
COC(=O)[C@]12CCCCC=C1N(Cc1cccc3ccccc13)C(=O)[C@H](CC(=O)N1CCC(c3ccccc3)CC1)C2 | 14.6µM* | · | ? | · | -26.0 | ·
COc1nnc(-c2ccc(N3CCCCC3)c(NC(C)=O)c2)c2ccccc12 | 18.4µM* | -18.9% | ? | 6.2 | ? | 0.9%
COc1ccc(C(=O)NCCn2cc(SCC(=O)Nc3cccc(C)c3)c3ccccc32)cc1 | ? | · | 16.4µM* | · | · | 7.1%
NC(=O)Nc1cc(Cl)ccc1Cl | -0.1% | 0.0% | 2.3% | -0.5 | 14.0 | -3.8%
Cc1ccc(S(=O)(=O)Nc2ccc(Nc3nccn4c(-c5cccc(OC(F)(F)F)c5)cnc34)cc2)cc1 | 11.6µM* | · | 18.4µM* | · | -26.5 | ·
Cc1c(C(=O)N(C)c2cccc(C(F)(F)F)c2)sc2nc3n(c(=O)c12)CCCCC3 | 14.6µM* | · | ? | · | · | 5.2%
CNC(=O)/C=C1\NC(C)(C)Cc2ccccc21 | -16.1% | 2.9% | -1.6% | -0.5 | 6.6 | 2.0%
O=C(CN1CCN(c2ccccc2O)CC1)Nc1ccccc1C(=O)NCCc1ccccc1 | 16.4µM* | ? | 23.1µM* | -7.0 | -1.9 | -3.0%[56.1 µM]
SMILES | DT40 TDP1 no CPT | ELG1 DNA repair | TDP1 cell CPT | Giardia kill | IL1B secr inh | TDP1 block
COc1ccc(NC(=O)Cc2ccc(NC(=O)N3CCCCc4ccccc43)cc2)c(OC)c1 | ? | · | ? | · | · | 8.4%
O=C(c1ccccc1F)N1CCN=C1SCc1cccnc1 | -8.0% | -24.4% | -1.9% | ? | -14.1 | 7.8%
Cc1cccc(NC(=O)Cn2c(=O)n(CCc3ccccc3)c(=O)c3ccccc32)c1 | ? | · | -19.0% | · | · | 1.8%
O=C(Nc1ncc(Cc2cccc(Cl)c2)s1)c1cccs1 | ? | ? | ? | 7.4 | -24.5 | 7.7%
Cc1ccc(NC(=O)NC(=O)CN2CCCC2c2ccc3c(c2)OCCO3)cc1C (centres undefined) | ? | 4.8% | 29.1µM* | -13.9 | -13.0 | 2.0%
OCCN1CCN(Cc2ccc3c(c2)CN(Cc2cc4ccccc4o2)CCO3)CC1 | -21.4% | · | 1.2%[9.04 µM] | · | · | ·
COc1ccc(S(=O)(=O)c2c(C)c(NS(=O)(=O)c3ccccc3)cc(C)c2O)cc1 | ? | ? | ? | -8.4 | -12.2 | 2.7%
Cc1cc(C)c(NC(=O)c2cc(S(=O)(=O)N3CCC4(CC3)OCCO4)ccc2F)c(C)c1 | ? | · | -21.7% | · | · | 7.8%
C/C(=N\Nc1cccc2cccnc12)c1ccccc1O | -20.3% | ? | -24.3% | -5.1 | 4.9 | 0.0%
O=C(Nc1ccncc1)c1ccc(NS(=O)(=O)c2cccc(F)c2)cc1 | 20.6µM* | -20.6% | ? | -14.7 | 35.0 | 2.2%
COc1ccc(CCNC(=O)C2CC(c3ccc(C(F)(F)F)cc3)=NO2)cc1 (centres undefined) | 14.6µM* | -2.1% | ? | 5.9 | 4.6 | 1.2%
O=C(NCC1CC1)C1(S(=O)(=O)c2ccccc2)CC=CC1 | 1.4% | 16.9% | -25.7% | -15.4 | 24.6 | ·
CCOc1ccc(N(CC(=O)Nc2ccccc2OC)S(=O)(=O)c2ccccc2)cc1 | 1.16µM* | ? | 1.16µM* | 5.6 | 49.8 | 3.6%
COc1ccc(CC(=O)NCc2ccccc2)cc1 | 2.91µM* | -2.6% | 2.59µM* | 29.7 | 28.5 | ·
COc1ccc(-c2cn(CCCOCc3ccccc3)nn2)cc1 | ? | ? | ? | -10.7 | 31.6 | ·
Cc1ccc(NC(=O)Cn2c(=O)n(-c3ccc(CC(=O)NCC4CCCO4)cc3)c(=O)c3ccccc32)cc1 (centres undefined) | -1.2% | · | 4.6% | · | · | 3.6%
O=C(C1CCCN(CCCc2ccccc2)C1)N1CCCCCC1 (centres undefined) | -25.4% | -1.0% | -27.2% | 18.1 | -16.3 | -7.1%
Cc1ccc(CNC(=O)c2ccc3c(O)c(S(=O)(=O)c4ccccc4)c(=O)[nH]c3c2)cc1 | -5.0% | · | -1.8% | · | · | 0.0%
COC(=O)CN(c1nc(C)c(Br)c(OC)n1)S(=O)(=O)c1ccccc1 | -27.2% | -0.8% | 3.6% | 16.0 | -9.3 | ·

Assay outcomes deposited in PubChem by National Center for Advancing Translational Sciences (NCATS).
